Measured values reported in PubChem BioAssay (NCI).
Compounds without any hit were thinned out: in the full panel of roughly 83,000, 20% have a hit.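 The endpoint reported here, percent growth, reads 100 for growth as untreated, 0 for no net growth and -100 for all cells dead.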 A number with no mark means an inactive call. Calls of active or inactive are those of the source. Rule for the calls: active = growth percent below 10; inactive = the rest.

Key:
Assay in all cases: NCI-60 one-dose screen, 48 h (100 = growth as untreated, 0 = no growth, -100 = all killed)
[1] = tested on: A549/ATCC NSCLC; settings: 10 µM unless noted
[2] = tested on: DU-145 prostate; settings: 10 µM unless noted
[3] = tested on: K-562 leukemia; settings: 10 µM unless noted
[4] = tested on: SF-295 CNS; settings: 10 µM unless noted
[5] = tested on: UACC-257 melanoma; settings: 10 µM unless noted
[6] = tested on: HCT-15 colon; settings: 10 µM
[7] = tested on: HT29 colon; settings: 10 µM unless noted
[8] = tested on: LOX IMVI melanoma; settings: 10 µM unless noted
[9] = tested on: CAKI-1 renal; settings: 10 µM unless noted
[10] = tested on: A498 renal; settings: 10 µM unless noted
[11] = tested on: HL-60(TB) leukemia; settings: 10 µM unless noted
[12] = tested on: MOLT-4 leukemia; settings: 10 µM
[13] = tested on: OVCAR-8 ovarian; settings: 10 µM unless noted
[14] = tested on: OVCAR-4 ovarian; settings: 10 µM unless noted
[15] = tested on: SK-OV-3 ovarian; settings: 10 µM unless noted
[16] = tested on: HS 578T breast; settings: 10 µM unless noted
[17] = tested on: BT-549 breast; settings: 10 µM
[18] = tested on: HCC-2998 colon; settings: 10 µM unless noted
[19] = tested on: SN12C renal; settings: 10 µM unless noted
[20] = tested on: RXF 393 renal; settings: 10 µM unless noted

Row | Compound | growth [1] | growth [2] | growth [3] [%] | growth [4] | growth [5] | growth [6] | growth [7] | growth [8] | growth [9] | growth [10] | growth [11] | growth [12] [%] | growth [13] | growth [14] | growth [15] | growth [16] | growth [17] | growth [18] | growth [19] | growth [20]
1 | CCCCn1cc(C(=O)/C(C#N)=C/c2cc3ccccc3nc2Cl)c2cc(OC)ccc21 | 102% | 104% | 47.5 | 95.9% | 98.5% | 94.3% | 89.9% | 74% | 75% | 94.8% | 88.7% | 67.8 | 75.1% | 95.5% | 94.5% | 88.6% | 91.7% | 96.8% | – | –
2 | CC(/C=N/N=C(N)N)=N/N=C(N)N | 106% | 93.9% | 82.1 | 93.6% | 113% | 98% | 91.8% | 88.9% | 83% | 90.2% | 84.5% | 101 | 77.8% | 91.9% | 97.2% | 88.6% | – | -14.8% (active) | 94.9% | –
3 | CCCCN(CCCC)CC(O)c1ccccc1 (stereo not drawn) | 104% | 113% | 103 | 103% | 106% | 104% | 109% | 103% | 107% | 82.6% | 111% | 97.2 | 109% | 95.4% | 111% | 97.5% | 124% | 102% | – | 116%
4 | CCCCCCCC(=O)OCC/C=C/C1OC1C1OC(=O)/C=C\C=C\c2nc(oc2C)/C=C(/C)CCC2OC2C1OC(=O)NC(C)=O (stereo not drawn) | 5.19% (active) | -74.5% (active) | – | -37.6% (active) | 5.16% (active) | -5.6% (active) | 4.62% (active) | -21.6% (active) | -6.91% (active) | -82.5% (active) | – | – | -79.1% (active) | 8.12% (active) | -38.5% (active) | -1.2% (active) | -2.38% (active) | -92.8% (active) | -99.9% (active) | -58.3% (active)
5 | O=C(NCCNC(=O)c1ccc([As](O)O)cc1)c1ccc([As](O)O)cc1 | 109% | 103% | 116 | 107% | 103% | 107% | 112% | 90.3% | 98.3% | 92% | 105% | 109 | 103% | 105% | 104% | 91.7% | 111% | 100% | 113% | 105%
6 | C[C@]12CCC(=O)CC1CC[C@@H]1C2CC[C@@]2(C)C1CC[C@@H]2OC(=O)CC[Se][Se]CCC(=O)O[C@H]1CCC2[C@@H]3CCC4CC(=O)CC[C@]4(C)C3CC[C@@]21C (stereo partly drawn) | 101% | 110% | – | 96.7% | 90.6% | 97.4% | 83.1% | 80.8% | 84.6% | 84.6% | 9.16% (active) | 90.1 | 94.2% | 83.2% | 160% | 52.9% | 96.8% | 108% | – | 81.7%
7 | CO[C@@H]1[C@H](OC(=O)NC(=O)CCl)CC[C@]2(CO2)[C@H]1[C@@]1(C)O[C@@H]1CC=C(C)C | 59.1% | 59.8% | 47.2 | 75.1% | 44.3% | 30% | 58.1% | 22.8% | 67.2% | 103% | 49.1% | 63 | – | 47.8% | 93.7% | 61.2% | 61.2% | 80.9% | 72.3% | 68.2%
8 | CC(=O)O[C@H]1CC[C@H]2[C@@H]3CC[C@H]4CC=C(C)C[C@]4(C)[C@H]3CC[C@]12C | 107% | 106% | – | 103% | 111% | 98.6% | 98.4% | 102% | 50.7% | 104% | 89.9% | 94 | 102% | 104% | 102% | 109% | 107% | 111% | 101% | 111%
9 | O=C1NC(=O)C(Cc2ccccc2)(Cc2ccccc2)C(=O)N1 | 104% | 115% | 86.7 | 105% | 108% | 108% | 104% | 90.4% | 114% | 104% | 89.4% | 100 | 106% | 95.7% | 89.2% | 109% | 118% | 104% | 104% | 113%
10 | N#CC1=C(N)Oc2cc3c(cc2C1c1cccs1)OCO3 (stereo not drawn) | 36.8% | 15.5% | – | 4.03% (active) | 60.8% | 35.5% | 8.98% (active) | 37.2% | 43.4% | 7.63% (active) | -28.6% (active) | 29.9 | 35.1% | 52.8% | 7.21% (active) | 24.6% | 44.6% | 39.5% | 52.7% | -5.68% (active)
11 | c1cnc2c(c1)ccc1ncccc12 | 107% | 107% | 99.8 | 115% | 96.6% | 110% | 109% | 106% | 91.7% | 207% | 93.6% | 100 | 94.4% | 109% | 104% | 159% | 106% | 119% | 95.3% | –
12 | CCC1([N+](=O)[O-])COP(=O)(NCc2cccnc2)OC1 (stereo not drawn) | 102% | 103% | 106 | 104% | 113% | 104% | 116% | 102% | 103% | 94.3% | 107% | 111 | 108% | 112% | 94.4% | 107% | 114% | 115% | 114% | 106%
13 | O=S(=O)(Cl)c1ccccc1 (tested in a mixture with another compound) | 102% | 109% | – | – | 97.1% | 101% | 101% | 98.8% | 109% | 85% | – | 93 | 108% | 106% | 102% | 102% | 99.5% | 100% | 102% | 99.1%
14 | C[C@]12CC[C@@H]3c4ccc(OC(=O)Cc5ccc(N(CCCl)CCCl)cc5)cc4CC[C@H]3[C@@H]1CC[C@@H]2OC(=O)Cc1ccc(N(CCCl)CCCl)cc1 | – | 103% | 106 | 103% | – | 113% | 117% | 108% | 101% | 121% | 108% | 104 | 109% | 111% | 126% | 120% | – | – | 92.3% | –
